Screening results (PubChem)
Rows were chosen to be rich in hits. Some 19% of all compounds tested hit in one or more screens of this group.
DT40 TDP1 CPT: DT40-hTDP1 cell growth loss with CPT; 12% of 420,000 active; chicken DT40 Tdp1-/-;hTDP1 cells + 20 nM CPT, ATP luminescence, 48 h; Potency, µM (series often up to 46.2 µM), without a hit: top-dose activity change, negative = growth inhibition, most hits filed as inhibitors; also: potency is read from the fitted curve at half-maximal effect; nearly all actives have a fitted effect of over 55% in size
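Cell growth measured by CellTiter-Glo luminescence after a minimum 48 h, 37 C compound exposure with 20 nM CPT in Tdp1-knockout DT40 cells stably expressing hTDP1, seeded 400/well; qHTS titration format.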
HT1080-NT tox: kills 2HG-producing HT-1080-NT fibrosarcoma cells; HT-1080-NT fibrosarcoma viability, CellTiter-Glo ATP luminescence, 48 h; Potency, µM (series often up to 46.1 µM), for inactives: at the highest dose activity, negative = less viability, most hits filed as cytotoxic; 1.6% of 360,000 active; AID 686970;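 also: NT is the 2HG producing partner of a matched IDH1 knockdown line; potency is read from the fitted curve at half-maximal effect; 0% = DMSO-treated cells and -100% = media-only wells without cells; nearly all actives have a fitted effect of over 55% in size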
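HT-1080-NT; 750 cells/well; 5% FBS RPMI; 48 h compound, 37 degrees C; CellTiter-Glo luminescence; curve fitting and curve-class assignment.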
IL-1B inflam inh: inflammasome signaling inhibition, IL-1 beta readout; THP-1 LPS/ATP IL-1B secretion, AlphaLISA, 16 h; active compounds read low; activity change, % at 57.5 µM; 4.7% of 360,000 active; in the data active = activity change below about -50%; inconclusive = mostly about -30% to -49%
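THP-1 cells pretreated 1 hr with compounds (up to 57.5 uM final), then stimulated with LPS (250 ng/mL final) plus ATP (1.25 mM final); secreted IL-1B measured by AlphaLISA after 16 hr, decreased signal indicating inhibition.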
TDP1 cell noCPT: qHTS for Inhibitors of human tyrosyl-DNA phosphodiesterase 1 (TDP1): qHTS in cells in absence of CPT; DT40 Tdp1-/- hTDP1 cells, no CPT, ATP luminescence, 48 h; Potency, µM (titrated, usually from 46.2 µM), inactives show at the highest dose activity change, negative = growth inhibition, most hits filed as inhibitors; 15% of 420,000 active; AID 686978, 2013; also: potency is read from the fitted curve at half-maximal effect; nearly all actives have a fitted effect of over 55% in size
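A cellular qHTS used chicken DT40 cells lacking endogenous Tdp1 but carrying stably transfected human TDP1. Compounds were applied without camptothecin, and cell growth kinetics were judged by ATP-dependent luminescence after ≥48 hr.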
HT1080 IDH1KD tx: toxicity to HT-1080 IDH1 knockdown cells (counter line); HT-1080 IDH1 knockdown viability, ATP luminescence, 48 h; Potency, µM (series often up to 46.1 µM), for inactives: at the highest dose activity, negative = toxicity, usual class: cytotoxic; 2% of 360,000 active; AID 686971;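 also: potency is read from the fitted curve at half-maximal effect; 0% = DMSO wells and -100% = cell-free medium wells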
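Knockdown cells (IDH1KD HT-1080) received compounds 2 h after plating at 750 cells/well and were kept 48 h at 37 °C in 5% FBS RPMI. A CellTiter-Glo luminescence read gave % activity for curve fitting.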
Numbers without * were called inactive; i = inactive; ? = inconclusive; / = no result given; [ ] = remark or other dose. Unless noted, calls follow the shape of the dose curve; as a rule, active = well fitted curve in the direction sought with a large enough effect; inconclusive = small, poorly fitted or top-dose-only effect, or another doubt; inactive = no such curve, though single readings can be large; an effect the other way counts as inactive or inconclusive. Unless noted, % is scaled to controls: 0 for no effect and ±100 for the full control effect.

SMILES | DT40 TDP1 CPT | HT1080-NT tox | IL-1B inflam inh | TDP1 cell noCPT | HT1080 IDH1KD tx
C/C(N)=C(/C#N)C(=O)COC(=O)c1ccc(OCC2CCCO2)cc1 (configuration not stated) | 10.6% | 13.3% | 22.9 | 2.7% | -1.2%
Cc1cccc(C(=O)Nc2ccc(NC(=O)c3ccccc3)cc2)c1 | ? | 3.7% | -57.6* | ? | 0.8%
Nc1ccc(N=Nc2ccccc2O)c(N)c1 | 8.2% | ? | -24.6 | 3.2% | ?
COc1cccc(OCCn2cc(C=O)c3ccccc32)c1 | 16.6% | -5.2% | -9.7 | ? | -15.9%
COc1cc2c(cc1OC)C(c1ccc(Br)cc1)N(C(=O)c1ccccc1C(=O)O)CC2 (configuration not stated) | -17.5% | -5.0% | 48.5 | 23.1% | -9.6%
COCCNC(=O)C(OC(=O)c1ccco1)c1ccc(OC)cc1 (configuration not stated) | 10.8% | 3.6% | -3.9 | -15.2% | 9.5%
NC(Cc1ccc(C(F)(F)F)cc1)c1csc(Nc2cnccn2)n1 (configuration not stated) | 6.51µM* | ? | ? | 5.8µM* | ?
COc1ccc(C(C(=O)NC2CCCC2)N(CCO)C(=O)Cn2nnc(-c3ccc(C)o3)n2)cc1OC (configuration not stated) | 0.4% | -10.0% | 10.6 | -3.5% | -3.5%
CCOC(=O)C(C)NC(=O)c1c(C)oc2ncn(CC(C)C)c(=O)c12 (configuration not stated) | ? | / | / | 23.1µM* | /
CCC1Oc2ccccc2N(CC(=O)NCc2ccco2)C1=O (configuration not stated) | -14.2% | -19.0% | -0.7 | -13.9% | 10.7%
CC1CC(C)CN(c2nc(NCc3ccco3)nc(N)c2[N+](=O)[O-])C1 (configuration not stated) | 16.4µM* | 3.6% | 20.7 | 14.6µM* | 7.8%
Cc1nn(-c2ccc(N3CCOCC3)nn2)c(C)c1CCC(=O)NCc1ccc(Cl)cc1 | ? | / | / | -18.3% | /
COc1ccc(C(=O)NC(=S)N2CCN(c3ccc([N+](=O)[O-])cc3)CC2)cc1 | ? | -1.0% | ? | ? | 1.4%
COc1cccc(C(C)(O)c2nc(-c3cncnc3)cs2)c1 (configuration not stated) | ? | 11.7% | 42.5 | ? | 15.8%
COC(=O)c1ccc2nc(-c3ccc(OC)c(OC)c3)c(CC3CCCCC3)n2c1 | ? | -15.4% | 27.5 | 18.4µM* | -9.2%
CC1CCCCC12NC(=O)N(CC(=O)Nc1ccc(Cl)c(S(=O)(=O)N3CCOCC3)c1)C2=O (configuration not stated) | ? | -0.9% | 24.3 | 18.4µM* | -0.9%
CC(C)NCC(=O)Nc1c2c(nc3ccccc13)CCC2 | -22.9% | -7.8% | 26.8 | -12.4% | -15.4%
Clc1ccc(C(c2cccs2)N2CCNCC2)cc1 (configuration not stated) | 13µM* | -11.1% | -50.2* | 18.4µM* | ?
CCOc1cc2c(cc1OCC)CN(CC(=O)Nc1ccccc1C(=O)NC1CC1)CC2 | ? | 5.3%[9.24 µM] | -25.9 | -14.2% | 5.4%
CC(C)(C)C(=O)/C(=C/c1ccc(Cl)cc1)n1cncn1 | 5.8µM* | 16.4µM* | -97.0* | 5.17µM* | -21.9%
Cc1cc(/C=N\NC(=O)CC(=O)NC2CCCCC2)c(C)n1-c1ccc(Cl)cc1 | ? | -4.4% | -8.9 | ? | ?
Oc1[nH]c2ccccc2c1N=NC(=S)NCCc1ccccc1 | 16.4µM* | -10.6% | -1.8 | ? | ?
O=C(c1[nH]c(C(F)(F)F)nc1-c1ccccc1)N1CCN(c2ccccn2)CC1 | ? | ? | 41.4 | ? | 23.1µM*
CSc1ccc(CNC(=O)C2CCN(c3nnc(-n4cccc4CNc4ccc(C)cc4)s3)CC2)cc1 | ? | / | / | 16.4µM* | /
CC(CCc1ccccc1)NC(=O)CCNC(=O)c1ccccc1Cl (configuration not stated) | -1.2% | -2.1% | 13.2 | -25.1% | 0.0%
SMILES | DT40 TDP1 CPT | HT1080-NT tox | IL-1B inflam inh | TDP1 cell noCPT | HT1080 IDH1KD tx
CC1(c2ccccc2)O[C@@H]2C[C@H]3[C@@H]4CCC5=CC(=O)C=C[C@]5(C)[C@@]4(F)[C@@H](O)C[C@]3(C)[C@]2(C(=O)CO)O1 (some centres not stated) | ? | ? | -67.2* | ? | 0.0%
COC(=O)c1cc(C(=O)OCC(=O)NC2CCS(=O)(=O)C2)cc([N+](=O)[O-])c1 (configuration not stated) | 0.3% | 14.7% | -9.3 | 6.4% | 19.6%
N#CC(C#N)=C1C=CC=CN1/C(=C\c1ccco1)C(=O)c1ccc(-c2ccccc2)cc1 | 0.92µM* | ? | -66.8* | 0.581µM* | ?
CCOc1ccc(-c2cc3nc(C4CCN(C(=O)OC(C)(C)C)CC4)c(C(=O)Nc4ccc(C)c(F)c4)cn3n2)cc1 | 9.2µM* | / | / | 7.31µM* | /
Cc1ccc(C(=O)Nc2cccc(C(F)(F)F)c2)cc1NC(=O)c1nccnc1N | -14.9% | 0.8% | 73.8 | -7.0% | -7.4%
Cc1[nH]c2c(C)cccc2c1CCNC(=O)c1ccc2c(c1[N+](=O)[O-])C(=O)c1ccccc1C2=O | 16.4µM* | 16.4µM* | -109.1* | 8.2µM* | 20.6µM*
CC(C)(CNC(=O)c1cnn(-c2nccc(-c3cccs3)n2)c1C1CC1)N1CCOCC1 | -10.9%[9.04 µM] | / | / | -17.6% | /
CCCCN1C(=O)c2ccc(C(=O)NCCN3C(=O)S/C(=C\c4cccnc4)C3=O)cc2C1=O | ? | 9.0% | -0.3 | ? | 6.2%
COc1ccc(OC)c(NC(=O)CSc2nnc(-c3cccnc3)s2)c1 | ? | 18.4µM* | -2.9 | ? | 18.4µM*
COc1ccccc1CNC(=O)CN(c1ccc(C)cc1)S(=O)(=O)c1c(C)noc1C | ? | -2.2% | -14.0 | ? | 15.0%
NC(=O)c1nsc(C(=O)N(Cc2ccc(F)cc2)C(C(=O)NCC2CCCO2)c2ccc(O)cc2)c1N (configuration not stated) | -29.7% | -1.2% | 11.1 | -14.3% | 8.2%
Cc1ccc(C2C3=C(CC(C)(C)CC3=O)N=C3c4ccccc4C(=O)C32)cc1 (configuration not stated) | ? | -26.0% | -53.0* | 18.4µM* | ?
Cn1c(CC(=O)Nc2ccccc2)nnc1SCCOc1ccccc1 | ? | 0.3% | -0.7 | ? | 12.3%
CCc1ccccc1NC(=O)CSc1nnc(CC)c(CC)n1 | -16.8% | / | / | -17.0% | /
O=C(Nc1cccc(-c2nc3cccnc3s2)c1)c1ccco1 | -23.1% | -4.3% | 5.9 | ? | 6.8%
Nc1ncccc1OCc1ccc(Br)cc1 | -27.1% | -16.6% | -10.4 | 18.4µM* | -9.3%
O=C1c2ccccc2C(c2nnnn2-c2ccc3c(c2)OCCO3)N1CCc1ccc(O)cc1 (configuration not stated) | ? | 11.8% | 5.9 | ? | 22.4%
COc1ccc(NC(=O)C2=C(C)C(=O)OC23CCN(C(C)C)CC3)cc1Cl | -6.4% | / | / | -8.9% | /
CCOc1ncccc1C(=O)Nc1cccc(-c2nc3cccnc3s2)c1 | ? | -10.4% | 57.4 | 13µM* | 0.2%
CCOc1ccc2nc(Cl)c(C3CC(c4ccccc4)=NN3C(=O)CCC(=O)O)cc2c1 (configuration not stated) | 2.9% | / | / | -15.4% | /
CN(CC(=O)Nc1ccccc1Br)C(=O)c1ccccc1OCc1ccc(Cl)cc1 | ? | -1.9% | -58.6* | 18.4µM* | -8.9%
COC(=O)c1c(C(=O)OC)c(-c2ccc(Cl)cc2)n2c1CS(=O)(=O)C2 | 20.6µM* | -4.6% | 0.7 | 20.6µM* | -4.7%
CCN(Cc1ccc(OC)c(F)c1)C(=O)CCl | 4.11µM* | 18.4µM* | -96.0* | 4.11µM* | 16.4µM*
Cc1cccc(N2C(=O)CC(Sc3ccccc3C(=O)O)C2=O)c1 (configuration not stated) | ? | 16.7% | -11.8 | ? | 12.8%
